Each structure is given as a SMILES string. The panel holds about 83,000 compounds, 20% with a hit somewhere; the sample as a whole holds those more often.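 The endpoint reported here, percent growth, reads 100 for growth as untreated, 0 for no net growth and -100 for all cells dead.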 A number with no mark means an inactive call. Calls of active or inactive are those of the source. How the source made its calls: active means growth percent below 10; inactive means the rest.

Common to all, as to test: NCI-60 one-dose screen, 48 h (100 = growth as untreated, 0 = no growth, -100 = all killed)
What all share (details): 10 µM unless noted

For experiment [1], the system named is NCI-H23 lung.
Experiment [2] deals with NCI-H226 lung.
Experiment [3] has as its system NCI-H322M lung.
The subject of experiment [4] is HOP-62 NSCLC.
Experiment [5] relates to NCI-H460 lung.
For experiment [6], the system named is HOP-92 NSCLC.
The test system of experiment [7] is NCI-H522 lung.
Experiment [8] relates to A549/ATCC NSCLC.
Experiment [9] has as its system 786-0 renal.
Experiment [10] deals with COLO 205 colon.
Experiment [11] concerns DU-145 prostate.
Experiment [12] has as its system K-562 leukemia.
For experiment [13], the system named is MALME-3M melanoma.
For experiment [14], the system named is MDA-MB-231 breast.
The subject of experiment [15] is RXF 393 renal.
Experiment [16] deals with SF-268 CNS.
Experiment [17] has as its system SF-295 CNS.
The subject of experiment [18] is SF-539 CNS.
Experiment [19] has as its system UACC-257 melanoma.
For experiment [20], the system named is M14 melanoma.

Consider `O=C(Nn1c2c(sc1=NC1CC1)C(=O)c1ccccc1C2=O)c1cc2ccc1CCc1ccc(cc1)CC2`, for which the growth in [1] is 9.63% (active); in experiment [2] it was 64.9%; in experiment [3] it was 96%; in [4] it was 54.1%; in experiment [5], 53.9%; in [6], 95.5%. Moreover, the growth is 37.3% in experiment [7]; 67.7% in experiment [8]; 68.6% in experiment [9]; 96.3% in experiment [10]; 33.2% in experiment [11]; 25.9% in [12]. The growth in [13] was -64.3% (active); in experiment [14], 15.4%; in experiment [15] it was 53.7%; in experiment [16] it was 45.2%; in [17], 79.6%; in experiment [18], 5.17% (active). Also, the growth in experiment [19] was -28.6% (active); in [20], -21.8% (active).
Turning to `CC(=O)c1c(C)nc2ccccc2c1/C=C/c1ccc(F)cc1`, the growth in experiment [1] was 81.7%; in [2], 77.2%; in experiment [3], 96.8%; in experiment [4] it was 92%; in [5], 91.5%; in experiment [6], 75.6%. Moreover, the growth in experiment [7] was 69.2%; in experiment [8], 83.8%; in experiment [9] it was 89.4%; in experiment [10], 104%; in experiment [11], 96.1%; in [12] it was 60.2%. The growth in [13] is 123%; in [14] it was 93.8%; in [15], 92.7%; in [16], 90.6%; in experiment [17] it was 84%; in experiment [18], 90.4%. In addition, the growth in experiment [19] is 95.2%; in experiment [20], 107%.
On to `CC1CCN(S(=O)(=O)c2ccc(S(=O)(=O)N3CCCC(c4nc5c(nnn5Cc5cccc(Cl)c5)c(=O)[nH]4)C3)cc2)CC1` (stereo not given), for which the growth in experiment [1] was 65.4%; in [2], 75.2%; in experiment [3], 61.3%; in experiment [4] it was 57.2%; in [5], 23.9%; in experiment [6], 56%. For the same molecule, the growth in experiment [7] was 33.7%; in experiment [8], 64.8%; in experiment [9] it was 64.4%; in experiment [10], 91.3%; in [11] it was 59.8%; in experiment [12] it was 20.1%. Besides, the growth was 46.7% in [13]; 73% in experiment [14]; 15.8% in experiment [15]; 51.9% in experiment [16]; 63.6% in experiment [17]; 49.7% in [18]. The growth is 54.2% in experiment [19] and 16.9% in [20].
For the molecule `Oc1c(I)cc(I)cc1CNCCN(Cc1ccccn1)Cc1ccccn1`, the growth in [1] was -14% (active); in [2], -65.1% (active); in experiment [3] it was -30.4% (active); in [4], -65.1% (active); in [5], -56.5% (active); in experiment [6] it was -61.8% (active). Further, the growth in experiment [7] was -27.6% (active); in experiment [8] it was -33.3% (active); in experiment [9], -95.2% (active); in experiment [10] it was -34.6% (active); in experiment [11], -74.1% (active); in experiment [12] it was 0.636% (active). Further, the growth in experiment [13] was -62.1% (active); in experiment [14], -36.1% (active); in experiment [15] it was -85.5% (active); in experiment [16], 1.18% (active); in experiment [17] it was -84.6% (active); in [18] it was -56.6% (active). Besides, the growth in experiment [19] was -58.7% (active); in experiment [20], -32.5% (active).
`COc1ccc(/C=N/NC(=O)c2ccc(-n3cc(-c4ccccc4)nn3)cc2)cc1OC`: the growth was 95.2% in [1]; 92.7% in experiment [2]; 105% in [3]; 101% in experiment [4]; 111% in experiment [5]; 94.9% in experiment [6]. The growth is 99.6% in experiment [7]; 104% in experiment [8]; 98.1% in experiment [9]; 91.7% in experiment [10]; 103% in experiment [11]; 93.2% in [12]. Moreover, the growth in experiment [13] was 77.8%; in experiment [14], 103%; in experiment [15] it was 110%; in [16], 93.8%; in experiment [17], 97.7%; in experiment [18], 102%. Moreover, the growth in [19] is 103%; in experiment [20] it was 82.5%.
Regarding `O=S(=O)(Nc1cc(F)cc(Cl)c1)c1ccc(-c2cnc(C3CC3)o2)cc1`, the growth is 44% in [1]; 43% in experiment [2]; 44.5% in experiment [3]; 40.5% in experiment [4]; 20.7% in experiment [5]; 26.7% in [6]. For the same molecule, the growth was 1.55% (active) in experiment [7]; 47.3% in experiment [8]; 30.7% in experiment [9]; 24.3% in experiment [10]; 35.6% in experiment [11]; 17.1% in experiment [12]. The growth in [13] was 52.1%; in [14] it was 42.7%; in experiment [15] it was 14.8%; in experiment [16], 59.5%; in experiment [17] it was 22.4%; in [18], 5.3% (active). Further, the growth in experiment [19] was 62.9%; in [20], 25.2%.
Turning to `O=C1c2ccccc2-c2c1c1c(=O)[nH]c3ccccc3c1n2Cc1ccccc1`, the growth in [1] is 63.1%; in [2], 29.5%; in experiment [3], 58.4%; in experiment [4], 75.8%; in experiment [5] it was 58.9%; in experiment [6], 56.4%. The growth in experiment [7] is 35%; in [8], 44.9%; in [9] it was 39.7%; in [10] it was 73.8%; in experiment [11], 79%; in experiment [12], 63.3%. For the same molecule, the growth was 14% in experiment [13]; 62% in experiment [14]; 25.2% in experiment [15]; 50.7% in experiment [16]; 60.3% in experiment [17]; 55.7% in [18]. In addition, the growth in [19] was 74.9%; in experiment [20], 84.2%.
In the case of `Nc1cc(C(=O)NC[C@H]2CN(c3ccc(N4CCC(C(=O)O)CC4)cc3)C(=O)O2)ccc1Cl`, the growth is 95.1% in experiment [1]; 100% in [2]; 107% in [3]; 99% in [4]; 103% in [5]; 98.4% in experiment [6]. Besides, the growth in experiment [7] is 92%; in experiment [8], 98.5%; in experiment [9] it was 101%; in experiment [10], 104%; in [11] it was 109%; in experiment [12] it was 92.1%. Further, the growth in experiment [13] was 94%; in experiment [14] it was 94.2%; in experiment [15], 112%; in experiment [16], 98.4%; in [17], 103%; in experiment [18] it was 93.7%. Also, the growth in experiment [19] was 98.8%; in experiment [20] it was 98.2%.

Source of the values: PubChem BioAssay (NCI).
